Assay results: PubChem BioAssay (NCATS)
Results filed as inconclusive are left out. Active and inactive are the calls of the source. Calls follow the shape of the dose curve; as a rule, active = well fitted cell-killing curve with a large enough effect; inconclusive = small, poorly fitted or top-dose-only effect, or effect the other way; inactive = no such curve, though single readings can be large or run the other way.

Experiments:
[1] = Quantitative High-Throughput drug screen in 47 multiple myeloma cell lines against the NCATS MIPE library collection: MM1R_ATCC cell viability assay (AID 1918981); conditions: MM1R multiple myeloma cells, CellTiter-Glo viability, 48 h; series mostly up to 45.8 µM; also: nearly all actives have a fitted effect of over 35% in size
Outline: (§1)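 MIPE 4.0 approved/investigational drugs; 500 cells/well; 48 h 37 °C humidified 5% CO2; CTG luminescence readout; DMSO = 100%, media = 0% viability.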

[2] = Quantitative High-Throughput drug screen in 47 multiple myeloma cell lines against the NCATS MIPE library collection: KMS28PE_JCRB cell viability assay (AID 1918983); conditions: KMS28PE multiple myeloma viability, CellTiter-Glo ATP, 48 h; series mostly up to 45.8 µM; also: nearly all actives have a fitted effect of over 35% in size
Outline: as §1

[3] = Quantitative High-Throughput drug screen in 47 multiple myeloma cell lines against the NCATS MIPE library collection: KMS34_JCRB cell viability assay (AID 1918985); conditions: KMS34 myeloma viability, CellTiter-Glo ATP luminescence, 48 h; series mostly up to 45.8 µM; also: nearly all actives have a fitted effect of over 40% in size
Outline: as §1

[4] = Quantitative High-Throughput drug screen in 47 multiple myeloma cell lines against the NCATS MIPE library collection: OPM1_PLB cell viability assay (AID 1918989); conditions: CellTiter-Glo, 48 h; series mostly up to 45.8 µM; also: nearly all actives have a fitted effect of over 40% in size
Outline: as §1

[5] = Quantitative High-Throughput drug screen in 47 multiple myeloma cell lines against the NCATS MIPE library collection: SKMM1_PLB cell viability assay (AID 1919863); conditions: SKMM1 myeloma viability, CellTiter-Glo ATP, 48 h; viability: hits give low values; also: nearly all actives have a fitted effect of over 35% in size
Outline: as §1

[6] = Quantitative High-Throughput drug screen in 47 multiple myeloma cell lines against the NCATS MIPE library collection: U266_ATCC cell viability assay (AID 1919864); conditions: U266 myeloma viability, CellTiter-Glo ATP luminescence, 48 h; series mostly up to 45.8 µM; also: nearly all actives have a fitted effect of over 35% in size;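 as to viability (% of DMSO control): 0% = media-only wells without cells and 100% = DMSO-only wells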
Outline: as §1

[7] = Quantitative High-Throughput drug screen in 47 multiple myeloma cell lines against the NCATS MIPE library collection: XG6_PLB cell viability assay (AID 1919865); conditions: XG6 myeloma viability, CellTiter-Glo ATP luminescence, 48 h; series mostly up to 45.8 µM; also: nearly all actives have a fitted effect of over 40% in size
Outline: as §1

[8] = Quantitative High-Throughput drug screen in 47 multiple myeloma cell lines against the NCATS MIPE library collection: VP6_DJ cell viability assay (AID 1919867); conditions: ATP luminescence, 48 h; series mostly up to 45.8 µM; also: nearly all actives have a fitted effect of over 40% in size;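 as to viability (% of DMSO): 100% = DMSO-only wells and 0% = wells with media alone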
Outline: as §1

[9] = Quantitative High-Throughput drug screen in 47 multiple myeloma cell lines against the NCATS MIPE library collection: PE2_PLB cell viability assay (AID 1919869); conditions: PE2_PLB myeloma cells viability, ATP luminescence, 48 h; series mostly up to 45.8 µM; also: nearly all actives have a fitted effect of over 35% in size
Outline: as §1

[10] = Quantitative High-Throughput drug screen in 47 multiple myeloma cell lines against the NCATS MIPE library collection: RPMI8226_ATCC cell viability assay (AID 1919871); conditions: RPMI8226 myeloma viability, CellTiter-Glo ATP luminescence, 48 h; series mostly up to 45.8 µM; also: nearly all actives have a fitted effect of over 30% in size
Outline: as §1

[11] = Quantitative High-Throughput drug screen in 47 multiple myeloma cell lines against the NCATS MIPE library collection: KMS11_JCRBsus cell viability assay (AID 1919873); conditions: KMS11 myeloma viability, CellTiter-Glo ATP luminescence, 48 h; series mostly up to 45.8 µM; also: nearly all actives have a fitted effect of over 50% in size
Outline: as §1

[12] = Quantitative High-Throughput drug screen in 47 multiple myeloma cell lines against the NCATS MIPE library collection: KMS28BM_JCRB cell viability assay (AID 1919874); conditions: CellTiter-Glo ATP, 48 h; series mostly up to 45.8 µM; also: nearly all actives have a fitted effect of over 35% in size
Outline: as §1

[13] = Quantitative High-Throughput drug screen in 47 multiple myeloma cell lines against the NCATS MIPE library collection: L363_DSMZ cell viability assay (AID 1918984); conditions: L363 myeloma viability, CellTiter-Glo ATP luminescence, 48 h; series mostly up to 45.8 µM; also: nearly all actives have a fitted effect of over 40% in size
Outline: as §1

[14] = Quantitative High-Throughput drug screen in 47 multiple myeloma cell lines against the NCATS MIPE library collection: OCIMY7_PLB cell viability assay (AID 1918987); conditions: OCI-MY7 myeloma viability, CellTiter-Glo ATP, 48 h; viability (% of DMSO): at 45.8 µM (top of the series); also: nearly all actives have a fitted effect of over 65% in size
Outline: as §1

[15] = Quantitative High-Throughput drug screen in 47 multiple myeloma cell lines against the NCATS MIPE library collection: OCIMY5_PLB cell viability assay (AID 1918988); conditions: OCI-MY5 myeloma viability, ATP luminescence, 48 h; series mostly up to 45.8 µM; also: nearly all actives have a fitted effect of over 65% in size
Outline: as §1

[16] = Quantitative High-Throughput drug screen in 47 multiple myeloma cell lines against the NCATS MIPE library collection: UTMC2_PLB cell viability assay (AID 1919868); conditions: CellTiter-Glo ATP luminescence, 48 h; viability (% of DMSO control): at 45.8 µM (top of the series); also: nearly all actives have a fitted effect of over 55% in size;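 as to viability (% of DMSO control): 100% = DMSO-only wells and 0% = media-only wells without cells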
Outline: as §1

[17] = Quantitative High-Throughput drug screen in 47 multiple myeloma cell lines against the NCATS MIPE library collection: PCM6_Riken cell viability assay (AID 1919870); conditions: CellTiter-Glo ATP, 48 h; series mostly up to 45.8 µM; also: nearly all actives have a fitted effect of over 30% in size
Outline: as §1

[18] = Quantitative High-Throughput drug screen in 47 multiple myeloma cell lines against the NCATS MIPE library collection: OPM2_DSMZ cell viability assay (AID 1919872); conditions: OPM2 myeloma viability, CellTiter-Glo ATP luminescence, 48 h; series mostly up to 45.8 µM; also: nearly all actives have a fitted effect of over 30% in size
Outline: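 qHTS of the MIPE 4.0 collection: 500 myeloma cells/well, 48 h drug exposure at 37C in 5% CO2, then CellTiter-Glo for 5 min at room temperature before luminescence reading.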

[19] = Quantitative High-Throughput drug screen in 47 multiple myeloma cell lines against the NCATS MIPE library collection: LP1_DSMZ cell viability assay (AID 1918982); conditions: LP1 myeloma viability, CellTiter-Glo ATP luminescence, 48 h; series mostly up to 45.8 µM; also: nearly all actives have a fitted effect of over 35% in size
Outline: as §1

[20] = Quantitative High-Throughput drug screen in 47 multiple myeloma cell lines against the NCATS MIPE library collection: XG1_PLB cell viability assay (AID 1919866); conditions: CellTiter-Glo ATP, 48 h; series mostly up to 45.8 µM; also: nearly all actives have a fitted effect of over 35% in size
Outline: as §1
Potency is read from the fitted curve at half-maximal effect.

O=C(CCN1CCN(C(=O)OCc2cc(Cl)cc(Cl)c2)CC1)c1ccc2[nH]c(=O)oc2c1
inactive: Potency [2] | Potency [3] | Potency [4] | viability [5] 136% | Potency [6] | Potency [7] | Potency [8] | Potency [9] | Potency [10] | Potency [11] | Potency [12]
active: Potency [1] 18.7 µM

O=C(O)C=Cc1ccc(O)c(O)c1
inactive: Potency [16] | Potency [17] | Potency [18] | Potency [12]
active: Potency [1] 23.5 µM | Potency [2] 2.96 µM | Potency [13] 16.6 µM | Potency [14] 16.6 µM | Potency [15] 18.7 µM | Potency [4] 16.6 µM | Potency [5] 29.6 µM | Potency [6] 14.8 µM | Potency [9] 16.6 µM

CC(C)OC(=O)CCCC=CC[C@@H]1[C@H](C=C[C@@H](O)COc2cccc(C(F)(F)F)c2)[C@H](O)C[C@@H]1O
active: Potency [19] 14.8 µM | Potency [2] 20.9 µM | Potency [3] 13.2 µM | Potency [15] 16.6 µM | Potency [4] 18.7 µM | Potency [5] 20.9 µM | Potency [6] 20.9 µM | Potency [7] 16.6 µM | Potency [20] 18.7 µM | Potency [16] 16.6 µM | Potency [9] 16.6 µM | Potency [17] 20.9 µM | Potency [10] 10.5 µM | Potency [18] 23.5 µM | Potency [11] 16.6 µM | Potency [12] 18.7 µM

CC(C)C(C)C=CC(C)C1CCC2C3=CC=C4CC(O)CCC4(C)C3CCC21C (configuration not stated)
active: Potency [2] 16.6 µM | Potency [15] 23.5 µM
inactive: Potency [19] | Potency [13] | Potency [3] | Potency [4] | viability [5] 135% | Potency [7] | Potency [8] | Potency [16] | Potency [9] | Potency [17] | Potency [10] | Potency [18] | Potency [11]

O=c1cc(-c2cccc3c2Sc2ccccc2S3)oc(N2CCOCC2)c1
active: Potency [1] 23.5 µM | Potency [15] 20.9 µM | Potency [4] 26.4 µM | Potency [5] 18.7 µM | Potency [7] 18.7 µM | Potency [20] 18.7 µM | Potency [8] 14.8 µM | Potency [9] 18.7 µM | Potency [11] 20.9 µM

Cc1cc(OCCCc2c(C(=O)O)n(Cc3cccnc3)c3c(-c4c(COc5ccc(N6CCN([S+](C)(=O)[O-])CC6)cc5)nn(C)c4C)cccc23)cc(C)c1Cl
inactive: Potency [13]
active: Potency [19] 14.8 µM | Potency [2] 23.5 µM | Potency [15] 23.5 µM | Potency [5] 23.5 µM | Potency [6] 3.32 µM | Potency [7] 20.9 µM | Potency [9] 18.7 µM | Potency [17] 20.9 µM | Potency [18] 10.5 µM | Potency [11] 23.5 µM | Potency [12] 23.5 µM
